Consider 15 compounds from PubChem BioAssay (EPA / NIEHS).

“And” between values parts separate entries of the source, which are not always exact repeats. Equal entries are not always repeated. The source made the active and inactive calls. Rule for the calls: active = hit-call score of the fitted dose curve at least 0.9, where 1 is the maximum; inactive = score below 0.9.

Read-out in the test: Collagen IV, COL4A1 (gene 1282)
As to the kind of experiment: BSK_MyoF_CollagenIV: BioMAP Diversity Plus: MyoF Assay for Collagen IV Biomarker Activity (AID 2284247). Particulars: primary human lung fibroblasts. As for the experimental part: BSK_MyoF is a cell-based, multiplexed-readout assay that uses lung fibroblasts, […], with measurements taken at 24 hours after chemical dosing in a microplate: 96-well plate.BSK_MyoF_CollagenIV is an assay component measured in the BSK_MyoF assay. It measures Collagen IV antibody related to regulation of gene expression using ELISA technology.Data from the assay component BSK_MyoF_CollagenIV was analyzed at the endpoint, BSK_MyoF_CollagenIV, in the positive analysis fitting direction relative to DMSO as the negative control and baseline of activity. Using a type of binding reporter, gain or loss-of-signal activity can be used to understand protein changes. To generalize the intended target to other relatable targets, this assay endpoint is annotated to the 'cell adhesion molecules' intended target family, where the subfamily is 'collagen'.
The levels of cell surface (or secreted, indicated by the prefix "s") biomarker endpoints were measured by ELISA. Overt cytotoxicity to cells in confluent adherent cultures (all systems other than the BT system) was assessed by measuring total protein levels using sulforhodamine B (SRB) staining in parallel cultures at the time of biomarker measurements, indicated as SRB endpoints. For proliferation assays for adherent cell types, individual cell types are cultured at sub-confluence and relative cell numbers quantified by SRB staining at time points optimized for each system (48 h: 3C and CASM3C systems; 72 h: BT and HDF3CGF systems; 96 h: SAg system). SRB was performed by staining cells with 0.1% SRB after fixation with 10% TCA and reading wells at 560 nm.Viability and proliferation of PBMC (T cells) was quantified by Alamar Blue reduction for the SAg and BT systems. For PBMC viability (referred to as PBMC Cytotoxicity within the assay endpoint names), cells were plated (75,000/well in a 96-well plate) and then chemical samples added for 1 h before addition of activators, SEB and TSST-1 (20 ng/mL final concentration each). Cells were incubated for 90 h. Then, Alamar Blue (20 uL/well) (Invitrogen, Cat DAL1100) was added for 6 h, and the plates were read with a fluorescence microplate reader at 546/580 nm (excitation/emission). For PBMC proliferation, cells were plated and activated as above but incubated for only 16 h prior to addition of Alamar Blue. Plates were read after 6 h.
In the case of `Oc1cccc2ccccc12`, the outcome was inactive.
Same read-out and setting: as for `CCCCCCC(O)CCCCCCCCCCC(=O)OC` (stereo not given), the entry is “inactive”; as for `Sc1nc2ccccc2s1`, “inactive”; as for `COC(=O)/C=C\C(=O)OC`, “inactive”.
As to `O=C(C(=O)c1ccccc1)c1ccccc1`, the AC50 is 0.913 µM (active).
Turning to `Cc1cc(-n2nc3ccc(Cl)cc3n2)c(O)c(C(C)(C)C)c1`, the outcome was inactive.
On to `OC(C(F)(F)F)(C(F)(F)F)C(O)(C(F)(F)F)C(F)(F)F`, for which the AC50 was 13.6 µM (active) and 13.9 µM (active).
With `CCCCCCCCCC/C=C/C1CC(=O)OC1=O` (stereo not given), the outcome was inactive.
As for `CN(C)c1ccc(C(c2ccccc2)c2ccc(N(C)C)cc2)cc1`, the AC50 was 11.9 µM (active).
On to `CC(C)CC(=O)CC(C)CC(C)C` (stereo not given), for which the outcome was inactive.
`CC[N+](CC)(CC(=O)Nc1c(C)cccc1C)Cc1ccccc1`: the result was inactive.
Consider `Cc1cccnc1`, for which the outcome was inactive.
Turning to `CCCCCCCCCCC1CO1` (stereo not given), the result was inactive.
Take `CN(C)CCC(c1ccc(Cl)cc1)c1ccccn1` (stereo not given): the result was inactive.
In the case of `CCCCCCCCCCCCCCCCCC[N+](C)(C)C`, the AC50 was 3.72 µM (active).

What is called AC50 is the concentration at which the activity in the assay is half-maximal.
